Out of some 310,000 compounds screened, about 1,300 (0.42%) were called active.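 Rule for the calls: active = B-score of calcium response area above 5 SD of library B-scores, with initial fluorescence ratio within 5 SD of library; inactive = the rest.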 The list comes from a sample in which actives are over-represented; it also holds similar structures and randomly drawn compounds.
Target: Short transient receptor potential channel 4 (Mus musculus) (UniProt Q9QUQ5)
Test: TRPC4 channel potentiators under submaximal DAMGO – cell-based, mouse TRPC4beta, HEK293 mu-opioid, Fluo-4 calcium, primary screen (AID 2227)
Settings: DAMGO EC20, Fluo-4 Ca2+ flux, at 10 µM; stronger effect = higher value

Short transient receptor potential channel 4 (Mus musculus), sequence (Q9QUQ5 whole entry, looked up): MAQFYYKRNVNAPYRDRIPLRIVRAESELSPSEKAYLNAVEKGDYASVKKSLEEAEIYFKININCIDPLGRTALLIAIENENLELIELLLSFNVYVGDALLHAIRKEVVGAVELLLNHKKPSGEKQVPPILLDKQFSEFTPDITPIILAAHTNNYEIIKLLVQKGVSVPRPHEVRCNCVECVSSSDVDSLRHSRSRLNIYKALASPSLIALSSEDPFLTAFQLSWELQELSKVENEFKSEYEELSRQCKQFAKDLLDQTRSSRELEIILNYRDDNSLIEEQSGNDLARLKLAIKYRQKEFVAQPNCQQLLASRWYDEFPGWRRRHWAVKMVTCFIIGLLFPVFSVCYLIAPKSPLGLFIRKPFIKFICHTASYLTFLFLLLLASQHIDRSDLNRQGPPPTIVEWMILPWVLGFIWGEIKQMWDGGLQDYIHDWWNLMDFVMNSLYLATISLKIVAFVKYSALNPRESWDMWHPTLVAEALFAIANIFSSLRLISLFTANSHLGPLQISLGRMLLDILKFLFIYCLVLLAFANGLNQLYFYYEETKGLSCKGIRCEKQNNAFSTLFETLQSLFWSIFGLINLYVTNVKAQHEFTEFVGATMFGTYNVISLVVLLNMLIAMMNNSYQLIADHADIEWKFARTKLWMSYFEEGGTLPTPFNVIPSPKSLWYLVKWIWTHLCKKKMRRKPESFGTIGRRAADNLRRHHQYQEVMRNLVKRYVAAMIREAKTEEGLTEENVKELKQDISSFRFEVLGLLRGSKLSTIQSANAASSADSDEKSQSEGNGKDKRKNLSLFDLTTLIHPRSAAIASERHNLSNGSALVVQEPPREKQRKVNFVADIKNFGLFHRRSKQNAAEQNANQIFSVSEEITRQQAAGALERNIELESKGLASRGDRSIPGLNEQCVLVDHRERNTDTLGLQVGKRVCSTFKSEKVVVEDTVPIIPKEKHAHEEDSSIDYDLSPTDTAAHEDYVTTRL

Compound	B-score
CN(C)CCNc1ccc(-c2n[nH]c(=O)c3ccccc23)cc1[N+](=O)[O-]	inactive
CCOc1ccc(Nc2nc(Cc3nnc(SCC(=O)NC4CCCC4)n3C)cs2)cc1	inactive
Cc1cccc(CCNC(=O)Cn2ncc3c([nH]c4ccc(C)cc43)c2=O)c1	inactive
CCC(=O)/C(=C(/O)c1ccccc1)c1nc2ccccc2[nH]1	inactive
Cc1ccc(NC(=O)c2cnc(SCC(=O)NCC3CCCO3)n(C)c2=O)cc1 (stereo unspecified)	inactive
Cc1ccccc1C(CC(=O)c1cccs1)C(C#N)C#N (stereo unspecified)	inactive
CC(=C1C(=O)c2ccccc2C1=O)N1CCN(c2ccccn2)CC1	inactive
O=C(Nc1cccc(F)c1)c1coc(=O)c(Br)c1	inactive
COC(=O)C1=C(C)NC2=C(C(=O)c3ccccc32)C1c1ccc(-c2ccc(C(=O)O)cc2)o1 (stereo unspecified)	16 (active)
COc1ccc(S(=O)(=O)n2cnc3ccccc32)c(C)c1	inactive
CN(N)c1nc(N2CCCC2)nc(N2CCCC2)n1	inactive
CCOc1ccc(Nc2nc(Cc3nnc(SCC(=O)c4ccc(C)cc4)o3)cs2)cc1	30 (active)
OCCNc1nc2ccccc2n1-c1ncnc2sc3c(c12)CCC3	inactive
Cc1cccc(N2CCN(C(=O)c3cnn4c(C(F)F)cc(-c5ccccc5)nc34)CC2)c1C	inactive
COc1ccc(CSc2nnnn2-c2ccc(C(=O)O)cc2)cc1	inactive
CCCc1nc2scc(-c3ccc(C)cc3)c2c(=O)n1N	inactive
O=C(/C=C/c1ccc(Cl)c([N+](=O)[O-])c1)c1ccc(O)cc1	inactive
COCCCNC(=O)/C=C/c1ccc(OCc2c(F)cccc2Cl)cc1	inactive
CC1=C(C(=O)OCC2CCCCC2)C(c2ccc(F)cc2)NC(=O)N1 (stereo unspecified)	inactive
C=CCn1c(SCC(=O)/C(C#N)=C(\C)N)nc2sc(C)c(C)c2c1=O	inactive
NC(=O)C1=C[C@@H](c2csc3ccccc23)C[C@@H](OCc2ccc(CO)cc2)O1	inactive
CCOC(=O)NN1C(=O)c2ccccc2NC1c1ccccc1O (stereo unspecified)	inactive

Compound	B-score
CCOC(=O)C1CCCN(CCSc2ccc(C)cc2)C1 (stereo unspecified)	inactive
CCn1cc(C(=O)N2CCN(Cc3ccc4c(c3)OCO4)CC2)c2cc(OC)c(OC)cc2c1=O	inactive
Cc1cccn2c(=O)c(/C=C(\C#N)C(N)=O)c(N3CCCCCC3)nc12	12 (active)
Cc1ccc(S(=O)(=O)N2CCN(Cc3cccc(C)c3O)CC2)cc1	inactive
CCOc1ccccc1NS(=O)(=O)c1c[nH]c(C(=O)OC)c1	inactive
Brc1c(CSc2nncc3ccccc23)nc2ccccn12	inactive
COc1cc(Cl)c(S(=O)(=O)N2CCN(Cc3ccc4c(c3)OCO4)CC2)cc1Cl	37 (active)
COC(=O)c1ccc(C(=O)OC)c(NC(=S)N2CCN(c3cc(Cl)ccc3C)CC2)c1	inactive
O=S(=O)(NCCCc1ccccc1)c1ccc(Br)cc1	inactive
N=c1c2c3c(sc2ncn1CCCN1CCOCC1)CCCCC3	inactive
COC(=O)c1c(NC(=O)CN2CCN(S(=O)(=O)c3ccccc3[N+](=O)[O-])CC2)sc2c1CCC(C)C2 (stereo unspecified)	inactive
O=C1c2cccc3cccc(c23)N1CN1CCN(c2ccccn2)CC1	10 (active)
CCN(CC)CCOCCOc1ccc(Cl)c2ccccc12	21 (active)
Cc1cc(S(=O)(=O)c2cc3ccc(O)c(C)c3oc2=O)ccc1F	inactive
Cc1ncc([N+](=O)[O-])n1CCOC(=O)c1ccc(Br)cc1	inactive
CCOc1cc(C(=S)N2CCOCC2)ccc1O	inactive
Oc1c(Br)cccc1/C=N/Nc1c(F)c(F)c(F)c(F)c1F	11 (active)
Cc1ccc(C)c(CN2CCC(CNC(=O)Nc3ccc(C)c(F)c3)CC2)c1	10 (active)
ONC(=Nc1ccccc1)c1ccccc1Cl	inactive
Cc1ccc(CN2CCN(c3ncccn3)CC2)c(C)c1	inactive
O=C1c2ccccc2C(=O)c2c1cccc2N1CCN(CCO)CC1	inactive
O=C(c1cc(Cl)cc(Cl)c1)N1CCC(=O)N(C(COCc2ccccc2)Cc2ccccc2)CC1 (stereo unspecified)	12 (active)

Compound	B-score
Cc1cccc(Cn2c(N3CCN(c4ccccc4)CC3)nc3c2c(=O)n(C)c(=O)n3C)c1	41 (active)
CC(C)c1c(C(=O)N/N=C/c2ccc(-c3ccccc3)cc2)nnn1-c1nonc1N	inactive
COc1ccc(OC)c(S(=O)(=O)N2CCCC(C(=O)NCCc3ccccc3)C2)c1 (stereo unspecified)	inactive
Cc1[nH][nH]c(=O)c1N=Nc1ccccc1	inactive
COc1ccccc1C(=O)Nc1ccnn1C1CCN(Cc2cnn(C)c2)CC1	inactive
CC(=O)c1ccccc1OCc1ccc(C(=O)c2ccccc2)cc1	inactive
CC(=O)c1c(C)n(-c2ccc(N(C)C)cc2)c2ccc(OCC(N)=O)cc12	inactive
C/C(=N\NC(=O)c1cc(-c2ccc(O)cc2)nc2ccccc12)c1cccnc1	inactive
COc1ccccc1OCc1ccc(C(=O)N2CCN(C)CC2)o1	inactive
COCCCNC(=O)/C(C#N)=C/c1c(N2CCCCCC2)nc2ccccn2c1=O	inactive
COC(=O)c1ccccc1N=Nc1c(C)[nH][nH]c1=O	59 (active)
O=C1/C(=C\c2cccnc2)CN(Cc2ccccc2)C/C1=C\c1cccnc1	inactive
CC(=O)Nc1ccc(C(=O)CSc2nnc(Cc3ccccc3)o2)cc1	inactive
O=C1c2ccccc2C(=O)c2c1cccc2N1CCN(C/C=C/c2ccccc2)CC1	inactive
Cc1ccc(N2C(=O)C(NC(=O)c3c(F)cccc3F)(C(F)(F)F)C3=C2CC(C)(C)CC3=O)cc1 (stereo unspecified)	119 (active)
CC1CN(CCOc2ccccc2[N+](=O)[O-])CC(C)O1 (stereo unspecified)	inactive
COc1ccc(S(=O)(=O)NCCCc2ccccc2)cc1	32 (active)
O=c1cc(N2CCCCC2)c(-c2ccccc2)nn1Cc1cccc(F)c1	inactive
CS/C(=C\C(=O)c1ccco1)Nc1ccccc1Cl	inactive
O=S(=O)(c1ccccc1)c1nc(Cc2ccccc2)oc1N1CCOCC1	inactive
O=C(O)c1ccc(Cn2c(=S)[nH]c3cc(Cl)ccc3c2=O)cc1	inactive
O=C(CN1CCN(c2ccccn2)CC1)N1CCc2ccccc21	inactive

Reference: PubChem BioAssay AID2227 (Johns Hopkins Ion Channel Center, 2009)
